# PubChem BioAssay AID1159580 (chemical genetic matrix, 2015)
# About 2,000 (36%) of roughly 5,500 compounds were called active. Roughly 18% stayed inconclusive and do not appear here. The list shows a part of the results. A number with no mark means an inactive call. Cut-off read from the data, not from the text of the source: active = normalized growth mostly below about 0.91 (no sharp cut-off); inconclusive = no clear call, values can overlap the other calls; inactive = mostly above about 0.92.
# Assay: chemical genetic growth profiling, strain panel (AID 1159580);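 note: tested at 20 µM; growth read once vehicle control cultures reached saturation at 30 °C; 1 = growth at the plate median or of vehicle wells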
# Settings: growth OD
smiles,measurement,setting,value
CCC(=O)O[C@H]1CCC2C3CCC4=CC(=O)CC[C@]4(C)C3CC[C@@]21C (some centres not stated),normalized growth,"S. cerevisiae deletion strains, locus YJR066W, strain TOR1, stronger effect = lower value",0.884
same,normalized growth,"S. cerevisiae deletion strains, locus YKL009W, strain mrt4, stronger effect = lower value",0.974
same,normalized growth,"S. cerevisiae deletion strains, locus YKL068W, stronger effect = lower value",0.972
same,normalized growth,"S. cerevisiae deletion strains, locus YKL085W, strain MDH1 (second series), stronger effect = lower value",0.901 (active)
same,normalized growth,"S. cerevisiae deletion strains, locus YKL085W, strain MDH1, stronger effect = lower value",0.901 (active)
same,normalized growth,"S. cerevisiae deletion strains, locus YKL160W, strain elf1, stronger effect = lower value",0.882 (active)
same,normalized growth,"S. cerevisiae deletion strains, locus YKR001C, strain vps1, stronger effect = lower value",0.861 (active)
same,normalized growth,"S. cerevisiae deletion strains, locus YKR026C, strain gcn3, stronger effect = lower value",0.96
same,normalized growth,"S. cerevisiae deletion strains, locus YKR091W, strain srl3, stronger effect = lower value",0.948
same,normalized growth,"S. cerevisiae deletion strains, locus YLL001W, strain dnm1, stronger effect = lower value",0.989
same,normalized growth,"S. cerevisiae deletion strains, locus YLL026W, stronger effect = lower value",0.971
same,normalized growth,"S. cerevisiae deletion strains, locus YLL041C, strain sdh2, stronger effect = lower value",0.957
same,normalized growth,"S. cerevisiae deletion strains, locus YLR027C, strain aat2, stronger effect = lower value",0.93
same,normalized growth,"S. cerevisiae deletion strains, locus YLR039C, strain RIC1, stronger effect = lower value",0.653 (active)
same,normalized growth,"S. cerevisiae deletion strains, locus YLR058C, strain SHM2, stronger effect = lower value",0.956
same,normalized growth,"S. cerevisiae deletion strains, locus YLR102C, strain apc9, stronger effect = lower value",0.99
same,normalized growth,"S. cerevisiae deletion strains, locus YLR113W, strain HOG1, stronger effect = lower value",0.941
same,normalized growth,"S. cerevisiae deletion strains, locus YLR221C, strain rsa3, stronger effect = lower value",0.925
same,normalized growth,"S. cerevisiae deletion strains, locus YLR258W, strain gsy2, stronger effect = lower value",0.899 (active)
same,normalized growth,"S. cerevisiae deletion strains, locus YLR262C, strain YPT6 (second series), stronger effect = lower value",0.671 (active)
same,normalized growth,"S. cerevisiae deletion strains, locus YLR262C, strain YPT6, stronger effect = lower value",0.633
same,normalized growth,"S. cerevisiae deletion strains, locus YLR268W, strain sec22, stronger effect = lower value",0.934
same,normalized growth,"S. cerevisiae deletion strains, locus YLR320W, strain mms22, stronger effect = lower value",0.83 (active)
same,normalized growth,"S. cerevisiae deletion strains, locus YLR330W, strain CHS5, stronger effect = lower value",0.821 (active)
same,normalized growth,"S. cerevisiae deletion strains, locus YLR342W, strain FKS1 (second series), stronger effect = lower value",0.745 (active)
same,normalized growth,"S. cerevisiae deletion strains, locus YLR342W, strain FKS1, stronger effect = lower value",0.779 (active)
same,normalized growth,"S. cerevisiae deletion strains, locus YLR357W, strain rsc2, stronger effect = lower value",0.944
same,normalized growth,"S. cerevisiae deletion strains, locus YLR370C, strain arc18, stronger effect = lower value",0.955
same,normalized growth,"S. cerevisiae deletion strains, locus YLR371W, strain rom2, stronger effect = lower value",0.783 (active)
same,normalized growth,"S. cerevisiae deletion strains, locus YLR384C, strain iki3, stronger effect = lower value",0.969
same,normalized growth,"S. cerevisiae deletion strains, locus YLR418C, strain cdc73, stronger effect = lower value",0.672 (active)
same,normalized growth,"S. cerevisiae deletion strains, locus YML016C, strain PPZ1, stronger effect = lower value",0.982
same,normalized growth,"S. cerevisiae deletion strains, locus YML032C, strain rad52, stronger effect = lower value",0.889 (active)
same,normalized growth,"S. cerevisiae deletion strains, locus YML120C, strain ndi1, stronger effect = lower value",0.952
same,normalized growth,"S. cerevisiae deletion strains, locus YML124C, strain tub3, stronger effect = lower value",0.972
same,normalized growth,"S. cerevisiae deletion strains, locus YMR058W, strain fet3, stronger effect = lower value",0.916
same,normalized growth,"S. cerevisiae deletion strains, locus YMR078C, strain ctf18, stronger effect = lower value",0.978
same,normalized growth,"S. cerevisiae deletion strains, locus YMR125W, strain sto1, stronger effect = lower value",0.913
same,normalized growth,"S. cerevisiae deletion strains, locus YMR129W, stronger effect = lower value",0.942
same,normalized growth,"S. cerevisiae deletion strains, locus YMR205C, strain PFK2, stronger effect = lower value",0.785 (active)
same,normalized growth,"S. cerevisiae deletion strains, locus YMR223W, strain ubp8, stronger effect = lower value",0.888 (active)
same,normalized growth,"S. cerevisiae deletion strains, locus YMR231W, strain pep5, stronger effect = lower value",0.957
same,normalized growth,"S. cerevisiae deletion strains, locus YMR263W, strain SAP30, stronger effect = lower value",0.963
same,normalized growth,"S. cerevisiae deletion strains, locus YMR307W, strain GAS1, stronger effect = lower value",0.917
same,normalized growth,"S. cerevisiae deletion strains, locus YNL067W, strain RPL9B, stronger effect = lower value",0.985
same,normalized growth,"S. cerevisiae deletion strains, locus YNL071W, strain lat1, stronger effect = lower value",0.719 (active)
same,normalized growth,"S. cerevisiae deletion strains, locus YNL183C, strain NPR1, stronger effect = lower value",0.89
same,normalized growth,"S. cerevisiae deletion strains, locus YNL233W, strain BNI4, stronger effect = lower value",0.803 (active)
same,normalized growth,"S. cerevisiae deletion strains, locus YNL248C, strain rpa49, stronger effect = lower value",0.86 (active)
same,normalized growth,"S. cerevisiae deletion strains, locus YNL250W, strain rad50, stronger effect = lower value",1
same,normalized growth,"S. cerevisiae deletion strains, locus YNL271C, strain bni1, stronger effect = lower value",0.963
same,normalized growth,"S. cerevisiae deletion strains, locus YNL298W, strain CLA4, stronger effect = lower value",0.949
same,normalized growth,"S. cerevisiae deletion strains, locus YNL307C, strain MCK1, stronger effect = lower value",0.679 (active)
same,normalized growth,"S. cerevisiae deletion strains, locus YNL322C, strain KRE1 (second series), stronger effect = lower value",0.952
same,normalized growth,"S. cerevisiae deletion strains, locus YNL322C, strain KRE1, stronger effect = lower value",0.958
same,normalized growth,"S. cerevisiae deletion strains, locus YNR049C, strain mso1, stronger effect = lower value",0.932
same,normalized growth,"S. cerevisiae deletion strains, locus YNR052C, strain pop2, stronger effect = lower value",0.924
same,normalized growth,"S. cerevisiae deletion strains, locus YOL006C, strain TOP1, stronger effect = lower value",0.74
same,normalized growth,"S. cerevisiae deletion strains, locus YOL012C, strain htz1",0.608
same,normalized growth,"S. cerevisiae deletion strains, locus YOL147C, strain pex11, stronger effect = lower value",0.967
same,normalized growth,"S. cerevisiae deletion strains, locus YOR001W, strain rrp6, stronger effect = lower value",0.971
same,normalized growth,"S. cerevisiae deletion strains, locus YOR061W, strain CKA2, stronger effect = lower value",0.971
same,normalized growth,"S. cerevisiae deletion strains, locus YOR069W, strain VPS5, stronger effect = lower value",0.976
same,normalized growth,"S. cerevisiae deletion strains, locus YOR070C, strain gyp1, stronger effect = lower value",0.944
same,normalized growth,"S. cerevisiae deletion strains, locus YOR080W, strain dia2, stronger effect = lower value",0.941
same,normalized growth,"S. cerevisiae deletion strains, locus YOR083W, strain WHI5, stronger effect = lower value",0.796 (active)
same,normalized growth,"S. cerevisiae deletion strains, locus YOR106W, strain vam3, stronger effect = lower value",0.837 (active)
same,normalized growth,"S. cerevisiae deletion strains, locus YOR136W, strain idh2, stronger effect = lower value",0.965
same,normalized growth,"S. cerevisiae deletion strains, locus YOR144C, strain elg1, stronger effect = lower value",0.968
same,normalized growth,"S. cerevisiae deletion strains, locus YOR184W, strain ser1, stronger effect = lower value",0.523 (active)
same,normalized growth,"S. cerevisiae deletion strains, locus YOR231W, strain MKK1, stronger effect = lower value",0.988
same,normalized growth,"S. cerevisiae deletion strains, locus YOR265W, strain rbl2, stronger effect = lower value",0.946
same,normalized growth,"S. cerevisiae deletion strains, locus YOR270C, strain vph1, stronger effect = lower value",0.653 (active)
same,normalized growth,"S. cerevisiae deletion strains, locus YOR290C, strain snf2, stronger effect = lower value",0.892
same,normalized growth,"S. cerevisiae deletion strains, locus YOR316C, strain cot1, stronger effect = lower value",0.987
same,normalized growth,"S. cerevisiae deletion strains, locus YPL051W, strain arl3, stronger effect = lower value",0.89 (active)
same,normalized growth,"S. cerevisiae deletion strains, locus YPL055C, strain LGE1, stronger effect = lower value",0.794
same,normalized growth,"S. cerevisiae deletion strains, locus YPL078C, strain atp4, stronger effect = lower value",0.869 (active)
same,normalized growth,"S. cerevisiae deletion strains, locus YPL106C, strain sse1, stronger effect = lower value",0.906
same,normalized growth,"S. cerevisiae deletion strains, locus YPL240C, strain hsp82, stronger effect = lower value",0.978
same,normalized growth,"S. cerevisiae deletion strains, locus YPL256C, strain CLN2, stronger effect = lower value",0.982
same,normalized growth,"S. cerevisiae deletion strains, locus YPR119W, strain clb2, stronger effect = lower value",0.981
same,normalized growth,"S. cerevisiae deletion strains, locus YPR141C, strain kar3, stronger effect = lower value",0.976
same,normalized growth,"S. cerevisiae deletion strains, locus YPR163C, strain tif3, stronger effect = lower value",0.933
same,normalized growth,"S. cerevisiae deletion strains, locus YPR167C, strain met16, stronger effect = lower value",0.971
same,normalized growth,"S. cerevisiae deletion strains, strain wtn01, stronger effect = lower value",0.924
same,normalized growth,"S. cerevisiae strains, strain wild type, stronger effect = lower value",0.944
